According to PubChem BioAssay (EPA / NIEHS):
Calls of active or inactive are those of the source. Rule for the calls: active = hit-call score of the fitted dose curve at least 0.9, where 1 is the maximum; inactive = score below 0.9.

Assay: APR_HepG2_p53Act_72hr: Apredica 72-hour HepG2 Assay for p53 Activation (AID 2282923);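 note: average cellular p53 protein immunofluorescence intensity in HepG2 cells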
Details: high-content imaging, actives raise or lower the signal
Method: APR_HepG2_72hr is a cell-based, multiplexed-readout assay that uses HepG2, a human liver cell line, with measurements taken at 72 hours after chemical dosing in a 384-well plate.APR_HepG2_p53Act_72hr is one of 10 assay component(s) measured or calculated from the APR_HepG2_72hr assay. It is designed to make measurements of dna content, a form of viability reporter, as detected with fluorescence intensity signals by HCS Fluorescent Imaging technology.Data from the assay component APR_HepG2_p53Act_72hr was analyzed into 1 assay endpoint. This assay endpoint, APR_HepG2_p53Act_72hr, was analyzed with bidirectional fitting relative to DMSO as the negative control and baseline of activity. Using a type of viability reporter, measures of protein for gain or loss-of-signal activity can be used to understand the signaling at the pathway-level as they relate to the gene TP53. Furthermore, this assay endpoint can be referred to as a primary readout, because this assay has produced multiple assay endpoints where this one serves a signaling function. To generalize the intended target to other relatable targets, this assay endpoint is annotated to the dna binding intended target family, where the subfamily is tumor suppressor.
Cells were treated with dimethyl sulfoxide (DMSO) as a solvent control at a final concentration of 0.5% v/v or with compounds in DMSO with a resulting final DMSO concentration of 0.5% v/v. Compound treatment was done at concentrations of 0.39, 0.78, 1.56, 3.12, 6.24, 12.5, 25, 50, 100, and 200 uM in duplicate on each plate. Cells were treated with compounds for 1, 24, or 72 hr. Carbonyl […] m-chloro-phenylhydrazone (CCCP) and taxol were used as positive controls for mitochondrial function and cytoskeletal stability, respectively; DMSO served as the negative control for this experiment. Cells were fixed by the direct addition of 50 uL formaldehyde in Hank's Balanced Salt Solution (HBSS) to a final concentration of 3.7%. After incubation in the fixation medium for 30 min at room temperature (293-298 K), cells were rinsed twice with HBSS and treated with cell permeabilization buffer (16 uL of 0.5% Triton X-100) for 10 min at room temperature (293-298 K) before labeling. For mitochondrial membrane potential and mitochondrial measurements, pre-fixed cells were incubated with 50 uL of MitoTracker Red CMXRos (Invitrogen) at a concentration of 250 nM for 30 min before fixation. In the remaining cases, post-fixed cells were labeled by incubation with a multiplexed mixture of primary antibodies in HBSS for 60 min at room temperature (293-298 K) to detect immunoreactivity of c-Jun (1:500), phospho-histone H3 (1:100), phospho-histone H2A.x (1:200), p53 (1:400), alpha-tubulin (1:200) and Hoechst 33342 (2 ug/mL). Cells were labeled for multiplexed imaging on two separate plates: a) Hoechst 33342, MitoTracker Red, phospho-histone H3, and alpha-tubulin, and b) Hoechst 33342, phospho-histone H2A.x, and c-Jun. A final rinse with HBSS (50 uL) was performed before analysis. The primary and secondary antibodies for the proteins were phospho-histone H3 (rabbit anti-phospho-histone H3 and FITC-donkey anti-rabbit IgG), phospho-histone H2A.x (mouse anti-phospho-histone H2A.x and FITC-donkey anti-mouse IgG), c-Jun (rabbit anti-phospho-c-Jun and Cy3-donkey anti-rabbit IgG), p53 (sheep anti-p53 and Cy5-donkey anti-sheep IgG), alpha-tubulin (mouse anti-alpha-tubulin and Cy5-donkey anti-mouse IgG). These antibodies are available as the CellCiphr HepG2 assay kit (Millipore).Digital images of each well were captured using a Cellomics ArrayScan VTI (Thermo Scientific Cellomics) (0.8 NA objective, 0.63x optical coupler, and XF-93 filter set) at 20x magnification. The images were acquired using the autofocus feature of the ArrayScan instrument, which entails the following steps. First, the camera focuses on channel 1 (Hoechst 33342), where nuclei are identified. Second, a Z offset of 1 um is used for capturing mitochondria (MitoTracker Red). […]

SMILES	AC50	outcome
CCN(Cc1cccnc1)C(=O)c1cccc(Cl)c1[C@]1(C)C(=O)N(Cc2ccc(OC)cc2OC)c2ccc(Cl)cc21	29.4 µM (active)	–
CN1C(=O)N(c2ccccc2Br)Cc2cnc(Nc3ccc4c(c3)OCC(CO)O4)nc21 (stereo not given)	4.04 µM (active)	–
COCC(C)OCC(C)OCC(C)O (stereo not given)	–	inactive
CC(C)(O)c1ccc(CNC(=O)c2cccnc2Oc2ccc3nonc3c2)cc1	–	inactive
O=C(O)Cc1cc(I)c(Oc2ccc(O)c(I)c2)c(I)c1	–	inactive
CN(C)c1ccc(C(=C2C=CC(=[N+](C)C)C=C2)c2ccc(N(C)C)cc2)cc1	19.9 µM (active)	–
O=C1CCC(C2CCCCC2)CC1	–	inactive
Cc1cc(F)ccc1-c1cc(N2CC[C@@H](O)[C@H]2CO)ncc1N(C)C(=O)C(C)(C)c1cc(C(F)(F)F)cc(C(F)(F)F)c1	65 µM (active)	–
NCc1cccc(C2CCN(C(=O)c3ccc(C#Cc4ccccc4F)o3)CC2)c1	11.4 µM (active)	–
CC1=CC(=O)/C(=C(/C)O)C(=O)O1	–	inactive
c1ccc2n[nH]nc2c1	–	inactive
O=c1[nH]sc2ccccc12	48.5 µM (active)	–
Cc1cc2c(cc1C(F)(F)F)N(C(=O)Nc1ccc(Oc3cccnc3C)nc1)CC2	27.8 µM (active)	–
CCN(Cc1cccc(S(=O)(=O)O)c1)c1ccc(C(=C2C=CC(=[N+](CC)Cc3cccc(S(=O)(=O)O)c3)C=C2)c2ccccc2S(=O)(=O)[O-])cc1	–	inactive
O=c1ccc2ccccc2o1	–	inactive
CN1C(=O)CC[C@H]1c1cccnc1	–	inactive
CC[C@H](NC(=O)c1cc(F)ccc1NS(=O)(=O)c1cccc2cccnc12)c1ccccc1	–	inactive
CCCCCCCCN(C)CCCCCCCC	–	inactive
Cc1occc1C(=O)Nc1ccc(C(=O)N2CCC(F)(F)/C(=C\C(=O)N3CCC(N4CCCCC4)CC3)c3ccccc32)cc1	29 µM (active)	–
CC/C(=C(/CC)c1ccc(O)cc1)c1ccc(O)cc1	74.1 µM (active)	–

SMILES	AC50	outcome
OC12N=C(c3ccccc3)SC1Cc1cc(Cl)ccc12 (stereo not given)	–	inactive
CN(C)C(=O)C1(N2CCCCC2)CCN(CC[C@@]2(c3ccc(Cl)c(Cl)c3)CN(C(=O)c3ccccc3)CCO2)CC1	20.2 µM (active)	–
CCCCCCCCCCCC[N+](C)(C)C	20.5 µM (active)	–
Clc1cc(Cl)c2c(c1)N=C1CCCCCN1C2	–	inactive
CC(C)(C)c1cc(/C=C2\SC(N)=NC2=O)cc(C(C)(C)C)c1O	35.2 µM (active)	–
CCCCCCCCCCCCO	–	inactive
Cc1cn([C@H]2C[C@H](N=[N+]=[N-])[C@@H](CO)O2)c(=O)[nH]c1=O	–	inactive
CO[C@H]1/C=C/O[C@@]2(C)Oc3c(C)c(O)c4c(O)c(c(/C=N/N5CCN(C)CC5)c(O)c4c3C2=O)NC(=O)/C(C)=C\C=C\[C@H](C)[C@H](O)[C@@H](C)[C@@H](O)[C@@H](C)[C@H](OC(C)=O)[C@@H]1C	–	inactive
NC(=O)c1nc(-c2cccc(-c3cc(F)ccc3OCC(F)(F)C(F)(F)F)c2)n[nH]1	–	inactive
Cc1oc2c(NC(=O)c3c(Cl)cccc3Cl)cccc2c1C(C)(C)O	–	inactive
Oc1ccccc1	–	inactive
O=C(Nc1ccc(Cl)cc1)Nc1ccc(Cl)c(Cl)c1	5.61 µM (active)	–
O=CCCCC=O	–	inactive
O=C(O)c1ccccc1C(=O)OCc1ccccc1	–	inactive
Cc1cccc2ccccc12	–	inactive
CCCCCc1ccc(N)cc1	–	inactive
c1ccc(C[n+]2cccc3ccccc32)cc1	–	inactive
O=C(O)Cn1c(=O)n(Cc2ccc(Br)cc2F)c(=O)c2ccc(Cl)cc21	–	inactive
CCO[Si](CCCNC(N)=O)(OCC)OCC	–	inactive
Cc1ncc(CO)c(CO)c1O	–	inactive
